# PubChem BioAssay
# Activity calls are given as the source filed them.
# Key:
# [1] = binders of probe aFSTL3 on microarray, primary screen, stem cell growth factor project, biochemical, small-molecule microarray, fluorescence 635/667 (AID 1064); conditions: higher = more signal;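 also: measures binding of the biotinylated anti-FSTL3 antibody to printed compounds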
# [2] = binders from COS7 lysate, DM2A8 probe, primary screen, torsin A project, cell lysate, small-molecule microarray, fluorescence 635/667 (AID 1065); conditions: higher = more signal, COS7 lysate expressing mutant human TOR1A
# [3] = binders of probe aFGF2 on microarray, primary screen, stem cell growth factor project, biochemical, small-molecule microarray, fluorescence 635/667 (AID 1067); conditions: higher = more signal;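 also: measures binding of biotinylated aFGF2 protein to printed compounds on slides; z-score merges feature fluorescence and signal-to-noise across triplicate slides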
# [4] = binders of probe aFGF10 on microarray, primary screen, stem cell growth factor project, biochemical, small-molecule microarray, fluorescence 635/667 (AID 1071); conditions: higher = more signal;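 also: score merges 667 nm spot intensity and signal to noise from triplicate slides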
# [5] = target: Neurogenic locus notch homolog protein 2 (Homo sapiens) (UniProt Q04721); assay: Notch2 binders on small-molecule microarrays, primary screen, biochemical, small-molecule microarray, 635 nm fluorescence, stem cell growth factors (AID 1073); conditions: Notch2 binding, higher = more signal
# [6] = target: Pro-neuregulin-1, membrane-bound isoform (Homo sapiens) (UniProt Q02297); assay: NRG1 binders on small-molecule microarrays, primary screen, psychiatric disease protein project, biochemical, small-molecule microarray, fluorescence 635/667 (AID 1075); conditions: NRG1 binding, 635 nm fluorescence, higher = more signal;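 also: score combines 667 nm spot fluorescence with signal to noise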
# [7] = test system: Neuregulin-1 EGF-like domain; assay: binders of neuregulin-1 EGF-like domain, primary screen, biochemical, small-molecule microarray, 635 nm fluorescence (AID 1081); conditions: small-molecule microarray binding, higher = more signal;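 also: binding of the protein to compounds printed on small-molecule microarray slides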
# [8] = FRG1 promoter luciferase signal modulators, primary screen, FRG1 inhibition for FSHD, cell-based, C2C12 myotubes, firefly/Renilla luciferase, luminescence (AID 1084); conditions: higher = more signal, called active from +8 up or from −8 down
# [9] = binders of probe aFST on microarray, primary screen, stem cell growth factor project, biochemical, small-molecule microarray, fluorescence 635/667 (AID 1086); conditions: higher = more signal;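 also: score merges 667 nm fluorescence with signal-to-noise of each printed compound spot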
# [10] = binders of probe aHhip on microarray, primary screen, stem cell growth factor project, biochemical, small-molecule microarray, fluorescence 635/667 (AID 1087); conditions: higher = more signal;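 also: score merges spot fluorescence at 667nm with spot signal to noise ratio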
# [11] = test system: PRMT1 (protein arginine N-methyltransferase 1); assay: PRMT1 binders on small-molecule microarrays, primary screen, biochemical, small-molecule microarray, 635 nm fluorescence (AID 1088); conditions: small-molecule microarray binding, higher = more signal;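 also: binding of Prmt1 protein to compounds spotted on small-molecule microarray slides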
# [12] = yeast growth modulation, basal conditions, primary screen, YJM789 clinical isolate, OD600, 24 h (AID 1089);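 also: growth of clinical yeast isolate S. cerevisiae YJM 789 seeded 1000 cells per well; test concentration not given here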; conditions: S. cerevisiae YJM789 growth, higher = more signal, called active from +8 up or from −8 down
# [13] = fission yeast growth modulation, primary screen, strain 972, OD600, 24 h, no modulator (AID 1090);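 also: basal condition with compound alone and no growth modifier present; test concentration not given here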; conditions: S. pombe 972 growth, higher = more signal, called active from +8 up or from −8 down
# [14] = S. cerevisiae growth modulation with rapamycin, primary screen, strain BY4716, OD600, 96 h (AID 1091); conditions: higher = more signal, called active from +8 up or from −8 down; also: test concentration not given here
# [15] = target: Torsin-1A-interacting protein 2 (Homo sapiens) (UniProt Q8NFQ8); assay: LULL1 binders on small-molecule microarray, primary screen, cell lysate, human LULL1 lysate, 635/667 nm fluorescence (AID 1092); conditions: hLULL1 lysate binding, 635 nm fluorescence, higher = more signal;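 also: probe is lysate of COS7 cells overexpressing human LULL1; score merges per-feature 667 nm fluorescence with signal-to-noise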
# [16] = E. coli growth modulation, two-sided OD650, primary screen, E. coli filamentation project, strain DRC41, 24 h (AID 1093); conditions: OD650, 24 h, higher = more signal, called active from +8 up or from −8 down;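 also: MC1000 strain lacking acrAB efflux and sulA so SOS filamentation is blocked; test concentration not given here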
# [17] = small-molecule microarray binders of probe aLefty2, primary screen, biochemical, biotinylated probe, 635/667 nm fluorescence (AID 1094); conditions: higher = more signal;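 also: score merges spot fluorescence near 667 nm with spot signal-to-noise ratio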
# [18] = test system: Noggin (protein binding on small-molecule microarray); assay: Noggin binders on small-molecule microarray, primary screen, biochemical, 635/667 nm fluorescence (AID 1095); conditions: 635 nm fluorescence, higher = more signal;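 also: score merges 667 nm feature fluorescence with signal to noise over triplicate slides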
# [19] = target: Neurogenic locus notch homolog protein 3 (Homo sapiens) (UniProt Q9UM47); assay: NOTCH3 binders on small-molecule microarray, primary screen, biochemical, 635/667 nm fluorescence (AID 1096); conditions: NOTCH3 binding, 635 nm fluorescence, higher = more signal
# [20] = small-molecule microarray binders of probe aEGFR, primary screen, biochemical, biotinylated probe, 635/667 nm fluorescence (AID 1097); conditions: higher = more signal;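 also: probe is a biotinylated anti-EGFR antibody binding compounds printed on slides; score combines fluorescence near 667 nm and signal to noise of each spot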
# Chain of Torsin-1A-interacting protein 2 (Homo sapiens) (Q8NFQ8 whole entry, looked up): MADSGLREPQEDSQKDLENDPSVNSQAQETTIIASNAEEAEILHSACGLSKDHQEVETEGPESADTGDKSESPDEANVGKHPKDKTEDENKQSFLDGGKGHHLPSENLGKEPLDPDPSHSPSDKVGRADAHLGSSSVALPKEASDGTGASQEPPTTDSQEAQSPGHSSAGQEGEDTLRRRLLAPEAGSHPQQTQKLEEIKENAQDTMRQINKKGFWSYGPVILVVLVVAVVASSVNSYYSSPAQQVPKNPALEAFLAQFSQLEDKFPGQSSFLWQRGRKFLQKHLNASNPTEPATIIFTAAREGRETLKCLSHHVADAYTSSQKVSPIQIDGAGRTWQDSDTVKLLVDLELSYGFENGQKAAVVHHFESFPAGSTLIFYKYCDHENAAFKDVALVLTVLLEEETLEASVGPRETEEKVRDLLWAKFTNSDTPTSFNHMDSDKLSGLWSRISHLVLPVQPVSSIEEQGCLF
# Chain of Neurogenic locus notch homolog protein 3 (Homo sapiens) (Q9UM47 whole entry, looked up): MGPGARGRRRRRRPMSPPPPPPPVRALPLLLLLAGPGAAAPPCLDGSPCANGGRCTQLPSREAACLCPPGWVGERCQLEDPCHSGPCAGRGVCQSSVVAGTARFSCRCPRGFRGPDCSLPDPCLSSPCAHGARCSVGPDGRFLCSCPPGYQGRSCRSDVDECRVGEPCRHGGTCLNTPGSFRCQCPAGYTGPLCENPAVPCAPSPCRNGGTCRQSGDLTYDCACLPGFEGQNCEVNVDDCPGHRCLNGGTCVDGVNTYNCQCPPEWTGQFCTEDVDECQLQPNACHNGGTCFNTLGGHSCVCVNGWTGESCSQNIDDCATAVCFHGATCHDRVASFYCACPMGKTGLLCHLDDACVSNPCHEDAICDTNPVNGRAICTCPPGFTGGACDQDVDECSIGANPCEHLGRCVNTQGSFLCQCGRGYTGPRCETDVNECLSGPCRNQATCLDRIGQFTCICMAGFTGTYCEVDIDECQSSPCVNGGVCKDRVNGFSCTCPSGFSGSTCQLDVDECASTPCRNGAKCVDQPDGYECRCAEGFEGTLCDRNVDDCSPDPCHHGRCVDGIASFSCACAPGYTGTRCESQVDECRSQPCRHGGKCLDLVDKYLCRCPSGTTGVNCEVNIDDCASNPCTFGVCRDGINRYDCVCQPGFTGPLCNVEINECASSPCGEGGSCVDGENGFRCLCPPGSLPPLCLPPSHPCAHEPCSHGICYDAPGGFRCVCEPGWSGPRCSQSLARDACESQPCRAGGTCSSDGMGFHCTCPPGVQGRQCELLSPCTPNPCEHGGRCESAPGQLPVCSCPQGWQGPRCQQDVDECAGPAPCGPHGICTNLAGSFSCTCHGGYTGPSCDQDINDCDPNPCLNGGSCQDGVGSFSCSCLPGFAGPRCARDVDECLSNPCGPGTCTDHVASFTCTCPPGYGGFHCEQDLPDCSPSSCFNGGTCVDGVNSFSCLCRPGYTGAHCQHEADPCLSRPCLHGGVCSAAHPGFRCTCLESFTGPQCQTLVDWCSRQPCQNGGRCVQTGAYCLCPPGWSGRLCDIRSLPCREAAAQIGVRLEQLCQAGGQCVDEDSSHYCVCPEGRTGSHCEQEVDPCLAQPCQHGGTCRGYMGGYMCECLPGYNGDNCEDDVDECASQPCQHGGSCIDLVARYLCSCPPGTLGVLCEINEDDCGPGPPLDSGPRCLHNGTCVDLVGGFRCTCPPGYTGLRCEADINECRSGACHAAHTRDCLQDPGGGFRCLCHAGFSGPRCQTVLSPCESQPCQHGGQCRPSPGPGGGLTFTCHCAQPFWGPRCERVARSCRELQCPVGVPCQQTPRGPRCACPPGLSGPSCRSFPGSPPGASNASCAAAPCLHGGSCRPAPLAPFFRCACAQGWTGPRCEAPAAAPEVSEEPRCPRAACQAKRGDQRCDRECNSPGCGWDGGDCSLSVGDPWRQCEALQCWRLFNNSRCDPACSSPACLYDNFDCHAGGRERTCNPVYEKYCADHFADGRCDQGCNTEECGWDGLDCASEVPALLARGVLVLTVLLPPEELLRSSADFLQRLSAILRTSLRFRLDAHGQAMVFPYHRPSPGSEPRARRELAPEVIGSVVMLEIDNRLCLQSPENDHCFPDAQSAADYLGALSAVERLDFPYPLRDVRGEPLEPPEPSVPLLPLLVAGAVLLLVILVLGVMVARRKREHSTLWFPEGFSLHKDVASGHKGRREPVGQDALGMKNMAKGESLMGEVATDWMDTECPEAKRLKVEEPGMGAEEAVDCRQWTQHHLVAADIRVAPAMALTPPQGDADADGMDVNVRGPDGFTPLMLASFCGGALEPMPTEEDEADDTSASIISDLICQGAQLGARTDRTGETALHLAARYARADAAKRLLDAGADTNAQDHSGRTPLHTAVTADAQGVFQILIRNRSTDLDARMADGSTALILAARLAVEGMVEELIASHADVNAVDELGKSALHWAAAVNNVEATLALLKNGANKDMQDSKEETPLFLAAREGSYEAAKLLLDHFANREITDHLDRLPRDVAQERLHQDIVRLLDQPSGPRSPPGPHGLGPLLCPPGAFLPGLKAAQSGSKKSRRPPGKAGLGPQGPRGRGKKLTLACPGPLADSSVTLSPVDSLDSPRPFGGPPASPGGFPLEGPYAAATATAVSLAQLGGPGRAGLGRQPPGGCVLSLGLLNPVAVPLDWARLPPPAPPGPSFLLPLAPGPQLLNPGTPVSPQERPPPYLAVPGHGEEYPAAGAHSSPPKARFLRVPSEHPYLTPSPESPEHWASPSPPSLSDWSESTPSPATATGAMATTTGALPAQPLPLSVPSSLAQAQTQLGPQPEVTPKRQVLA
# Chain of Pro-neuregulin-1, membrane-bound isoform (Homo sapiens) (Q02297 whole entry, looked up, the tested form may be a part, canonical isoform): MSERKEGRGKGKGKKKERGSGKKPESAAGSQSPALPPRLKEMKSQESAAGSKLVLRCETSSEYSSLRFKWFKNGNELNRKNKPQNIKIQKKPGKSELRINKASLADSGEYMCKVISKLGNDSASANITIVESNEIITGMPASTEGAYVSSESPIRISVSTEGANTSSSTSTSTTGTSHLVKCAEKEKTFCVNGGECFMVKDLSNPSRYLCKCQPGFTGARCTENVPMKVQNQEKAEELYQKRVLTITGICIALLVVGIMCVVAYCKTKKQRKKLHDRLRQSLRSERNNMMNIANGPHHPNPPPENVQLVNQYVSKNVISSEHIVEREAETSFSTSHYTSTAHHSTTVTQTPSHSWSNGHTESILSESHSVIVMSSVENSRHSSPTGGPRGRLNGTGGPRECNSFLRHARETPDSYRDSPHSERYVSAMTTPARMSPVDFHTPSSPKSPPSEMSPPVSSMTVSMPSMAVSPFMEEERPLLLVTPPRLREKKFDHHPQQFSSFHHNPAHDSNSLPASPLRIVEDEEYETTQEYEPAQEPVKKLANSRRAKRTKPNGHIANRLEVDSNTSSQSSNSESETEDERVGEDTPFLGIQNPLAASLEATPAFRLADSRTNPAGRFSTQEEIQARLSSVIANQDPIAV
SMILES,composite z-score [1],composite z-score [2],composite z-score [3],composite z-score [4],composite z-score [5],composite z-score [6],composite z-score [7],z-score [8],composite z-score [9],composite z-score [10],composite z-score [11],z-score [12],z-score [13],z-score [14],composite z-score [15],z-score [16],composite z-score [17],composite z-score [18],composite z-score [19],composite z-score [20]
COc1cc2c(cc1OC)CN(C(=O)[C@@H]1[C@H]3C(=O)O[C@H](c4ccccc4)[C@H](c4ccccc4)N3[C@H](c3ccc(OCCO)cc3)[C@@]13C(=O)Nc1ccc(C#CCCO)cc13)CC2,-0.0108,0.718,0.105,0.944,1.56,1.58,1.27,0.838 (inactive),0.0774,0.169,1.54,1.68 (inactive),-0.283 (inactive),3.2 (inactive),3.38,2 (inactive),0.674,1.46,1.08,0.276
[N-]=[N+]=NCc1ccccc1C[C@@]1(C(=O)NCCN2CCOCC2)N=C(c2ccc(OCCCO)cc2)O[C@@H]1c1ccccc1CN=[N+]=[N-],-0.166,0.69,0.105,0.924,1.26,1.27,1.21,-2.25 (inactive),1.59,0.0053,1.56,-0.0759 (inactive),-0.67 (inactive),2.01 (inactive),2.84,1.24 (inactive),0.146,1.11,1.08,0.177
Cc1ccc(S[C@]2(C(=O)NCC(C)C)CC(=O)N(C3CCCCC3)[C@@H]2c2ccc(CO)cc2I)cc1,-0.25,0.0044,0.062,0.384,0.939,1.42,1.03,-2.29 (inactive),0.0997,-0.166,1.56,-0.525 (inactive),0.293 (inactive),-0.0866 (inactive),2.59,0.12 (inactive),0.11,0.165,1,-0.276
CCCNC(=O)[C@@H]1c2ccccc2C(=O)N(CC23CC4CC(CC(C4)C2)C3)[C@H]1c1ccc(CO)cc1,-0.371,-0.101,-0.0588,0.618,1.56,1.3,1.26,-2.41 (inactive),1.3,0.0373,1.44,-0.449 (inactive),-1.63 (inactive),0.835 (inactive),2.79,-0.693 (inactive),0.267,0.406,1.1,0.167
